Assay results from the supplement of paper PMC9794691.

How the values were obtained:
H1975 [1] = assay: area under confluence curve of osimertinib + compound combination regimen (DTP regrowth); compare to osimertinib-only DTP control AUC of the same experiment (AUC (confluence x time, arbitrary)); conditions: DMSO control AUC in same experiment: 20657
Procedure, shortened: (§1)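 Two schedules were compared in EGFR-mutant NSCLC lines. In one, the EGFR inhibitor and a fixed-dose test compound were given together up to the persister stage (10–21 days), followed by drug-free medium. In the other, the inhibitor alone came first and the test compound second. Prism calculated the area under the IncuCyte confluence–time curve, taking the median of triplicates where these were available.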

HCC2279 [2] = assay: as above
Procedure, shortened: as §1

HCC2935 [3] = assay: as above
Procedure, shortened: as §1

HCC4006 [4] = assay: as above
Procedure, shortened: as §1

HCC827 [5] = assay: as above
Procedure, shortened: as §1

II-18 [6] = assay: as above; conditions: DMSO control AUC in same experiment: 7080
Procedure, shortened: as §1

H1975 [7] = assay: area under confluence curve of compound monotherapy; compare to DMSO control AUC of the same experiment (AUC (confluence x time, arbitrary))
Procedure, shortened: (§2)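 EGFR-mutant adenocarcinoma lines (RPMI 1640, 10% FBS, 37 °C, 5% CO2) were seeded at 20,000–30,000 cells/well in 48-well plates and next day given test compound alone at one dose (highest with <50% parental inhibition, or 1 uM), refreshed after PBS washes every 3–4 days, then drug-free from DTP stage (10–21 days). IncuCyte confluence was tracked until EGFR-inhibitor-only wells regrew. Area under the confluence curve came from Prism (median of triplicates where run), beside same-experiment vehicle AUC.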

HCC2279 [8] = assay: as above
Procedure, shortened: as §2

HCC2935 [9] = assay: as above
Procedure, shortened: as §2

HCC4006 [10] = assay: as above
Procedure, shortened: as §2

HCC827 [11] = assay: as above
Procedure, shortened: as §2

II-18 [12] = assay: as above
Procedure, shortened: as §2

Structure (SMILES): Cc1cc(N2C[C@@H](C)N[C@@H](C)C2)ncc1-c1ccc(-c2nc3c(ccn3C)c(=O)[nH]2)cc1 + C=CC(=O)Nc1cc(Nc2nccc(-c3cn(C)c4ccccc34)n2)c(OC)cc1N(C)CCN(C)C [osimertinib]
- area under confluence curve (H1975 [1]; test compound dose 1000 nM, dosing schedule: sequential, osimertinib-only DTP control AUC in same experiment: 15943): 12600
- area under confluence curve (H1975 [1]; test compound dose 1000 nM, dosing schedule: upfront, osimertinib-only DTP control AUC in same experiment: 27804): 11600
- area under confluence curve (HCC2279 [2]; test compound dose 1000 nM, dosing schedule: sequential, osimertinib-only DTP control AUC in same experiment: 15997, DMSO control AUC in same experiment: 40085): 7150
- area under confluence curve (HCC2279 [2]; test compound dose 1000 nM, dosing schedule: upfront, osimertinib-only DTP control AUC in same experiment: 28057, DMSO control AUC in same experiment: 40085): 4140
- area under confluence curve (HCC2935 [3]; test compound dose 1000 nM, dosing schedule: sequential, osimertinib-only DTP control AUC in same experiment: 7139, DMSO control AUC in same experiment: 15413): 3770
- area under confluence curve (HCC2935 [3]; test compound dose 1000 nM, dosing schedule: upfront, osimertinib-only DTP control AUC in same experiment: 19044, DMSO control AUC in same experiment: 15413): 6190
- area under confluence curve (HCC4006 [4]; test compound dose 1000 nM, dosing schedule: sequential, osimertinib-only DTP control AUC in same experiment: 14882, DMSO control AUC in same experiment: 10921): 6450
- area under confluence curve (HCC4006 [4]; test compound dose 1000 nM, dosing schedule: upfront, osimertinib-only DTP control AUC in same experiment: 18913, DMSO control AUC in same experiment: 10921): 7770
- area under confluence curve (HCC827 [5]; test compound dose 1000 nM, dosing schedule: sequential, osimertinib-only DTP control AUC in same experiment: 18675, DMSO control AUC in same experiment: 48895): 2580
- area under confluence curve (HCC827 [5]; test compound dose 1000 nM, dosing schedule: upfront, osimertinib-only DTP control AUC in same experiment: 25542, DMSO control AUC in same experiment: 48895): 7720
- area under confluence curve (II-18 [6]; test compound dose 1000 nM, dosing schedule: sequential, osimertinib-only DTP control AUC in same experiment: 21122): 1300
- area under confluence curve (II-18 [6]; test compound dose 1000 nM, dosing schedule: upfront, osimertinib-only DTP control AUC in same experiment: 22894): 1140

Structure (SMILES): COc1nnc2ccc(N3CCC(c4ccc(OCCN5CCN(C)C(=O)[C@H]5C)cc4)CC3)nn12
- area under confluence curve (H1975 [7]; 300 nM, DMSO control AUC in same experiment: 14522): 6020
- area under confluence curve (HCC2279 [8]; 300 nM, DMSO control AUC in same experiment: 27284): 21500
- area under confluence curve (HCC2935 [9]; 300 nM, DMSO control AUC in same experiment: 11459): 13000
- area under confluence curve (HCC4006 [10]; 30 nM, DMSO control AUC in same experiment: 10921): 6660
- area under confluence curve (HCC827 [11]; 300 nM, DMSO control AUC in same experiment: 48895): 42000
- area under confluence curve (II-18 [12]; 30 nM, DMSO control AUC in same experiment: 18996): 14400

Structure (SMILES): Cn1cc(CNCC2CCN(c3ncc(C(=O)NO)cn3)CC2)c2ccccc21 [Quisinostat]
- area under confluence curve (H1975 [7]; 10 nM, DMSO control AUC in same experiment: 20657): 8960
- area under confluence curve (HCC2279 [8]; 10 nM, DMSO control AUC in same experiment: 29252): 18800
- area under confluence curve (HCC2935 [9]; 10 nM, DMSO control AUC in same experiment: 13875): 8250
- area under confluence curve (HCC4006 [10]; 10 nM, DMSO control AUC in same experiment: 16638): 11600
- area under confluence curve (HCC827 [11]; 10 nM, DMSO control AUC in same experiment: 27404): 25100
- area under confluence curve (II-18 [12]; 10 nM, DMSO control AUC in same experiment: 7080): 3280

Structure (SMILES): COC(=O)c1ccc([C@H]2c3[nH]c4ccccc4c3C[C@H](C(=O)OC)N2C(=O)CCl)cc1
- area under confluence curve (H1975 [7]; 100 nM, DMSO control AUC in same experiment: 26010): 25200
- area under confluence curve (HCC2279 [8]; 100 nM, DMSO control AUC in same experiment: 9426): 9000
- area under confluence curve (HCC2935 [9]; 100 nM, DMSO control AUC in same experiment: 11459): 11700
- area under confluence curve (HCC4006 [10]; 100 nM, DMSO control AUC in same experiment: 16638): 16200
- area under confluence curve (HCC827 [11]; 100 nM, DMSO control AUC in same experiment: 35394): 29100
- area under confluence curve (II-18 [12]; 100 nM, DMSO control AUC in same experiment: 13556): 7620

Structure (SMILES): CN(C)CCCOc1ccc(-c2ccc3ncc4c(c3c2)n(C2CCOCC2)c(=O)n4C)cn1
- area under confluence curve (H1975 [7]; 300 nM, DMSO control AUC in same experiment: 26223): 22300
- area under confluence curve (HCC2279 [8]; 300 nM, DMSO control AUC in same experiment: 14404): 14100
- area under confluence curve (HCC2935 [9]; 300 nM, DMSO control AUC in same experiment: 19215): 21000
- area under confluence curve (HCC4006 [10]; 300 nM, DMSO control AUC in same experiment: 18415): 20100
- area under confluence curve (HCC827 [11]; 300 nM, DMSO control AUC in same experiment: 21320): 20700
- area under confluence curve (II-18 [12]; 300 nM, DMSO control AUC in same experiment: 11834): 12300

Structure (SMILES): Cn1cc(CNCC2CCN(c3ncc(C(=O)NO)cn3)CC2)c2ccccc21 [Quisinostat] + C=CC(=O)Nc1cc(Nc2nccc(-c3cn(C)c4ccccc34)n2)c(OC)cc1N(C)CCN(C)C [osimertinib]
- area under confluence curve (H1975 [1]; test compound dose 10 nM, dosing schedule: sequential, osimertinib-only DTP control AUC in same experiment: 15943): 1750
- area under confluence curve (H1975 [1]; test compound dose 10 nM, dosing schedule: upfront, osimertinib-only DTP control AUC in same experiment: 27804): 5730
- area under confluence curve (HCC2279 [2]; test compound dose 10 nM, dosing schedule: sequential, osimertinib-only DTP control AUC in same experiment: 20224, DMSO control AUC in same experiment: 29252): 6370
- area under confluence curve (HCC2279 [2]; test compound dose 10 nM, dosing schedule: upfront, osimertinib-only DTP control AUC in same experiment: 43517, DMSO control AUC in same experiment: 29252): 12400
- area under confluence curve (HCC2935 [3]; test compound dose 10 nM, dosing schedule: sequential, osimertinib-only DTP control AUC in same experiment: 6271, DMSO control AUC in same experiment: 13875): 6600
- area under confluence curve (HCC2935 [3]; test compound dose 10 nM, dosing schedule: upfront, osimertinib-only DTP control AUC in same experiment: 10360, DMSO control AUC in same experiment: 13875): 6240
- area under confluence curve (HCC4006 [4]; test compound dose 10 nM, dosing schedule: sequential, osimertinib-only DTP control AUC in same experiment: 21234, DMSO control AUC in same experiment: 16638): 5480
- area under confluence curve (HCC4006 [4]; test compound dose 10 nM, dosing schedule: upfront, osimertinib-only DTP control AUC in same experiment: 19238, DMSO control AUC in same experiment: 16638): 4030
- area under confluence curve (HCC827 [5]; test compound dose 10 nM, dosing schedule: sequential, osimertinib-only DTP control AUC in same experiment: 8266, DMSO control AUC in same experiment: 27404): 2780
- area under confluence curve (HCC827 [5]; test compound dose 10 nM, dosing schedule: upfront, osimertinib-only DTP control AUC in same experiment: 13929, DMSO control AUC in same experiment: 27404): 4260
- area under confluence curve (II-18 [6]; test compound dose 10 nM, dosing schedule: sequential, osimertinib-only DTP control AUC in same experiment: 21122): 426
- area under confluence curve (II-18 [6]; test compound dose 10 nM, dosing schedule: upfront, osimertinib-only DTP control AUC in same experiment: 22894): 19200
